{
  "source": "PubChem BioAssay AID1347056",
  "about": "(Sanford-Burnham Center for Chemical Genomics, 2019)",
  "note": "The campaign covered roughly 360,000 compounds. About 3,600 (1%) were called active. For the sample, actives were picked, then their nearest neighbours and some compounds at random. A number with no mark means an inactive call.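 Rule for the calls: active = compounds whose plate-normalised and pattern-corrected inhibition of the luciferase reporter signal at the single screening dose is 50% or more; inactive = the rest.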",
  "data": [
    {"experiment": "TROY pathway blockers in reporter cells – Q293 LMP1-TROYcd cells, NF-kB luciferase, uHTS, primary screen (AID 1347056)", "conditions": "4 h, at 10 µM, hits give high values", "values": [
      {"smiles": "CC(NC(=O)COC(=O)c1ccc(Cl)cc1O)c1ccc(F)cc1", "note": "(configuration not stated)", "inhibition": "4.75%"},
      {"smiles": "Cc1ccc(N2CCN(c3ccc([N+](=O)[O-])cn3)CC2)c(C)c1", "inhibition": "5.6%"},
      {"smiles": "COc1ccc(S(=O)(=O)N2C[C@H]3CON(C)[C@H]3C[C@H]2c2cccc(Br)c2)cc1", "inhibition": "0.2%"},
      {"smiles": "COc1cccc(-c2cc3nc(NCc4ccccc4OC)n(C)c(=O)c3s2)c1", "inhibition": "-20.1%"},
      {"smiles": "COCCn1c(C)cc(C(=O)COC(=O)CNC(=O)c2ccco2)c1C", "inhibition": "-1.63%"},
      {"smiles": "Cc1[nH]c(=O)c(C(=O)/C=C/c2ccccc2)c2c1CCCC2", "inhibition": "52% (active)"},
      {"smiles": "CCO[C@@H]1OC(C(=O)N2CCOCC2)=C[C@H](C)[C@H]1CCCO", "inhibition": "-7.92%"},
      {"smiles": "COC(=O)c1sccc1NC(=O)CSc1ccccc1NS(=O)(=O)c1cc(Cl)ccc1Cl", "inhibition": "51.4% (active)"},
      {"smiles": "CCC1Oc2ccccc2N(CC(=O)NCCCN2CCN(CC)CC2)C1=O", "note": "(configuration not stated)", "inhibition": "1.63%"},
      {"smiles": "N#Cc1c(NC(=O)CCCl)sc2c1CCCCC2", "inhibition": "-37%"},
      {"smiles": "Cc1cccc(CNS(=O)(=O)c2ccc(-c3cnc(C4CC4)o3)cc2)c1", "inhibition": "15.4%"},
      {"smiles": "C=CCSc1nsc(NC(=O)Nc2cccc(C(C)=O)c2)n1", "inhibition": "55.9% (active)"},
      {"smiles": "COc1cccc2cc(C(=O)N3CCN(C(=O)c4ccccc4)CC3)c(=O)oc12", "inhibition": "-10%"},
      {"smiles": "CCOc1ccc(NC(=O)C2CC(=O)N=C(N)S2)cc1", "note": "(configuration not stated)", "inhibition": "15.3%"},
      {"smiles": "CCN(CC)C(=O)c1nc[nH]c1C(=O)N(C)Cc1ccccc1", "inhibition": "-9.82%"},
      {"smiles": "Cc1cc(C)cc(NC(=S)NCCc2c[nH]c3ccccc23)c1", "inhibition": "1.03%"},
      {"smiles": "Cc1nnc(SC(C(=O)Nc2cc(Cl)cc(Cl)c2)c2ccccc2)[nH]c1=O", "note": "(configuration not stated)", "inhibition": "54.4% (active)"},
      {"smiles": "C[C@H]1CC[C@]2(O[C@@H](CCO)C[C@@H](O)[C@@H]2O)O1", "inhibition": "80.2% (active)"},
      {"smiles": "Cc1ccc(NNC(=O)C2CCC2)cc1C", "inhibition": "-8.76%"},
      {"smiles": "CN1CCN(CCCNC(=O)c2ccc(/C=C3\\Oc4ccccc4N(Cc4ccc(Cl)cc4)C3=O)cc2)CC1", "inhibition": "80.6% (active)"},
      {"smiles": "CC1COc2ccccc2N1C(=O)c1cccnc1Cl", "note": "(configuration not stated)", "inhibition": "8%"},
      {"smiles": "CC(C)(CNC(=O)CNC(=O)C1CCCCC1)N1CCOCC1", "inhibition": "6.69%"},
      {"smiles": "O=C(COC(=O)Cn1[nH]c(=O)c2ccccc2c1=O)Nc1c(Cl)cccc1C(F)(F)F", "inhibition": "-7.36%"},
      {"smiles": "O=[N+]([O-])/C(N=Nc1ccccc1)=N\\Nc1ccccc1", "inhibition": "-1.58%"},
      {"smiles": "CC1CCN(c2ccc3c(c2)S(=O)(=O)c2cc(C(=O)O)ccc2C3=O)CC1", "inhibition": "-46.1%"},
      {"smiles": "CCCc1cc(=O)[nH]c2nnc(SCC(=O)Nc3nnc(SCC)s3)n12", "inhibition": "-11.1%"},
      {"smiles": "COC(=O)c1sccc1NS(=O)(=O)c1ccc(F)cc1F", "inhibition": "10.6%"},
      {"smiles": "O=C(CN1CCOCC1)Nc1ccc(NC(=O)CN2CCOCC2)c(Cl)c1", "inhibition": "-4.68%"},
      {"smiles": "OCC[C@H]1C[C@H](O)[C@@H](O)[C@]2(CCCCO2)O1", "inhibition": "-23.7%"},
      {"smiles": "COc1cc(/C(=C/c2ccccc2)c2ccccc2)c2c(c1)oc1ccccc12", "inhibition": "0.46%"},
      {"smiles": "CC1(Cc2ccccc2C#N)C(=O)Nc2ccc(-c3ccc4[nH]ccc4c3)cc21", "note": "(configuration not stated)", "inhibition": "24.8%"},
      {"smiles": "CN(CC(=O)Nc1ccc(Cl)c(C(F)(F)F)c1)C(=O)CCC(=O)c1ccccc1", "inhibition": "29.4%"},
      {"smiles": "COCCNc1ncnc2c1ncn2[C@H]1CN(Cc2ccc(OC)cc2)C[C@@H](CO)O1", "inhibition": "-16.1%"},
      {"smiles": "COc1ccc(Cc2nnc(SCC(=O)Nc3ccc(C)c(C)c3)o2)cc1OC", "inhibition": "8.78%"},
      {"smiles": "Cc1ccc(S(=O)(=O)N(CC(O)CN2C(=O)NC(C)(C)C2=O)c2cccc([N+](=O)[O-])c2)cc1", "note": "(configuration not stated)", "inhibition": "4.48%"},
      {"smiles": "CCOC(=O)c1c(C)[nH]c2c1-c1ccccc1C(=O)C2=O", "inhibition": "63.1% (active)"},
      {"smiles": "COc1ccc(CNC(=O)C2CCN(S(=O)(=O)N3CCOCC3)CC2)cc1", "inhibition": "7%"},
      {"smiles": "O=C(CSc1nc(Nc2ccccc2)nc(N2CCOCC2)n1)Nc1cc(Cl)ccc1O", "inhibition": "64.7% (active)"},
      {"smiles": "CC1CCN(C(=O)c2ccc3c(=O)n4c(nc3c2)CCCCC4)CC1", "inhibition": "5.45%"},
      {"smiles": "CCOC(=O)c1c(C)oc2cc(Br)c(OCC(N)=O)cc12", "inhibition": "8.9%"},
      {"smiles": "COC(=O)[C@@]1(Sc2ccc(C)cc2)CC(=O)N(c2cccc(SC)c2)[C@@H]1c1ccccc1", "inhibition": "-0.08%"},
      {"smiles": "C/C(=N\\NS(=O)(=O)c1ccc(Cl)cc1)c1ccc(NC(=O)c2ccco2)cc1", "inhibition": "-42.5%"},
      {"smiles": "C/C(=N\\Nc1nc(Nc2ccccc2)nc(N2CCOCC2)n1)c1cccs1", "inhibition": "-8.45%"},
      {"smiles": "CCCn1c(C)cc(C(=O)COC(=O)c2c(C)nn(-c3ccccc3)c2C)c1C", "inhibition": "-3.58%"},
      {"smiles": "CC1=C(C)CC(C(=O)NNC(=O)c2csc3c2CCC(C(C)(C)C)C3)C(C(=O)O)C1", "note": "(configuration not stated)", "inhibition": "-0.5%"},
      {"smiles": "COC(=O)c1cc2c(ccn2C)n1C", "inhibition": "0.05%"},
      {"smiles": "O=C(O)c1cccnc1Sc1ncnc2sc3c(c12)CCC3", "inhibition": "10.5%"},
      {"smiles": "O=C(CCc1nc(-c2ccccc2)no1)Nc1cccc(C(=O)NC2CC2)c1", "inhibition": "18.6%"},
      {"smiles": "CC(NC(=S)Nc1ccc(OC(F)F)cc1)c1ccc(F)cc1", "note": "(configuration not stated)", "inhibition": "-5.08%"},
      {"smiles": "C/C(CC(=O)NC(C)c1ccccc1)=N\\NC(N)=S", "note": "(configuration not stated)", "inhibition": "0.63%"},
      {"smiles": "COCCCNC(=O)CNC(=S)N(Cc1cc(OC)c(OC)c(OC)c1)C1CCCC1", "inhibition": "10.9%"},
      {"smiles": "CN(C)C(=O)c1cccc(-c2cnc3sc(NCc4ccc5c(c4)OCO5)nn23)c1", "inhibition": "51.8% (active)"},
      {"smiles": "Cc1cccc(NS(=O)(=O)c2ccc(-c3cnc(C4CC4)o3)cc2)c1", "inhibition": "50.5% (active)"},
      {"smiles": "Cc1cccc(NC(=O)/C=C/c2ccc3c(c2)OCO3)n1", "inhibition": "-33.1%"},
      {"smiles": "COc1cccc(-c2cnc3c(NC(C)=O)cc(-c4cccc(NC(C)=O)c4)cn23)c1", "inhibition": "12.8%"},
      {"smiles": "CCN1CCN(CCNC(=O)c2ccc(/C=C3/Sc4ccccc4N(Cc4cccc(C)c4)C3=O)cc2)CC1", "inhibition": "50.6% (active)"},
      {"smiles": "COc1cccc(NC(=O)Nc2ccc(F)cc2)c1", "inhibition": "-52.4%"}
    ]}
  ]
}
